# Data reported in PubChem BioAssay (Tox21).
# Records with an inconclusive call do not appear. A number with no mark means an inactive call. The call rests on the fitted dose curve; in most records, active means well fitted cell-killing curve with a large enough effect in the repeat runs; inconclusive means weak or mixed curves, or effect the other way; inactive means no such curve, though single readings can be large or run the other way.
# Test: qHTS assay to identify small molecule antagonists of the retinoid-related orphan receptor gamma (ROR-gamma) signaling pathway - cell viability counter screen (AID 1159520); further: nearly all actives have a fitted effect of over 50% in size
# Details: Tet-on RORgamma CHO cells viability, ATP luminescence, 16 h; series mostly up to 92.4 µM; activity, negative = cytotoxicity: at the top concentration
# How it was run: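 Tet-on ROR gamma CHO cells (1,000/well) were plated 4 hr, given compounds in DMSO for 2 hr at 37 C, then induced with 1 uM final doxycycline for 16 hr. Viability was read as ATP by CellTiter-Glo luminescence after 30 min.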
# On the % scale 0 is the no-effect control and ±100 the full control effect.
row,Compound,"activity, negative = cytotoxicity"
1,Cc1ccc(C)o1,2.63%
2,CCCCCCCCCC(=O)OCC,7.33%
3,CC[C@H](C)[C@@H](C(=O)O)n1sc2ccccc2c1=O,-0.559%
4,O=C(NS(=O)(=O)/C=C/c1cccs1)c1ccc(F)cc1Br,-2.1%
5,CC(=O)O[C@H]1C[C@@H]2CC[C@@H]3[C@H](CC[C@@]4(C)[C@H]3C[C@H]([N+]3(C)CCCCC3)[C@@H]4OC(C)=O)[C@@]2(C)C[C@@H]1N1CCCCC1,0.539% [at 42.5 µM]
6,CC(C)(C)c1cc(CCC(=O)OCC(COC(=O)CCc2cc(C(C)(C)C)c(O)c(C(C)(C)C)c2)(COC(=O)CCc2cc(C(C)(C)C)c(O)c(C(C)(C)C)c2)COC(=O)CCc2cc(C(C)(C)C)c(O)c(C(C)(C)C)c2)cc(C(C)(C)C)c1O,6.02% [at 42.5 µM]
7,CN(C)C/C=C(/c1ccc(Br)cc1)c1cccnc1,4.09% [at 42.5 µM]
8,O=c1[nH]cnc2ccccc12,6.11%
9,Cc1ccc(C(=O)C(C)CN2CCCCC2)cc1 (stereo not drawn),-0.0034% [at 42.5 µM]
10,CC(C)c1ccccc1C(C)C,4.27%
11,CC(C)(C)c1ccc(S)cc1,1.82%
12,CC(=O)[C@@]1(O)CC[C@H]2[C@@H]3C[C@H](C)C4=CC(=O)CC[C@]4(C)[C@H]3CC[C@@]21C,-3.59% [at 42.5 µM]
13,C#CCOC(=O)[C@@H](C)Oc1ccc(Oc2ncc(Cl)cc2F)cc1,-6.98%
14,N#CCc1cccc(C(F)(F)F)c1,0.758%
15,CN(C)CC[C@@H](c1ccc(Br)cc1)c1ccccn1,-2.58% [at 42.5 µM]
16,CC1=CC(=O)/C(=C(/C)O)C(=O)O1,1.81%
17,O=C(NN1CCCC1)NS(=O)(=O)c1ccc(Cl)cc1,5.25% [at 42.5 µM]
18,Nc1nc(N)c(-c2ccccc2)s1,0.742% [at 42.5 µM]
